Counter-ions that a name gives are not always drawn. ± gives the standard deviation of the averaged measurements.
How the values were obtained:
Experiment in all cases: growth (OD600 after 10 h); higher = more growth (less inhibition)
[1] = tested on: E. coli TESEC Alr+ wild-type control; conditions: compound 0.1 mM; raw OD600 reference: median of DMSO wells 0.241, cell-free background 0.041
Description: (§1)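 TESEC Mtb Alr E. coli, or the Alr+ wild-type control, in 384-well plates with Prestwick library compounds at 0.1 mM and 1% DMSO, across arabinose induction levels of 1E3 to 1E7 nM. Growth is read as OD600 after 10 h at 37 °C in triplicate biological replicates.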

[2] = tested on: E. coli TESEC Mtb Alr; conditions: compound 0.1 mM
Description: as §1

[3] = tested on: E. coli TESEC Mtb Asd; conditions: compound 0.1 mM
Description: (§2)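 TESEC E. coli strains in which the native enzyme is deleted and replaced by arabinose-inducible Mtb Asd, DapB, CysH or TrpD, each grown in its selective medium. Strains were screened against the Prestwick library at 0.1 mM and 1% DMSO in 384-well format at low and high arabinose induction. Growth is read as OD600 after 10 h in triplicate.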

[4] = tested on: E. coli TESEC Mtb DapB; conditions: compound 0.1 mM
Description: as §2

[5] = tested on: E. coli TESEC Alr+ wild-type control; conditions: compound 0.1 mM; raw OD600 reference: median of DMSO wells 0.49, cell-free background 0.052
Description: (§3)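 TESEC Mtb Alr E. coli (ΔaraC ΔtolC ΔentC Δalr ΔdadX, arabinose-inducible Mtb Alr) or the Alr+ wild-type control strain, grown in defined M9-fructose medium without D-alanine in 96-well plates with Prestwick library compounds at 0.1 mM and 1% DMSO. Low Alr induction is 0.1 µM arabinose and high induction is 10 mM arabinose.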

[6] = tested on: E. coli TESEC Mtb Alr; conditions: compound 0.1 mM; remark: listed apart in the source
Description: as §3

[7] = arabinose 1000 nM, raw OD600 reference: median of DMSO wells 0.294, cell-free background 0.041
[8] = arabinose 10000 nM, raw OD600 reference: median of DMSO wells 0.264, cell-free background 0.041
[9] = arabinose 100000 nM, raw OD600 reference: median of DMSO wells 0.201, cell-free background 0.041
[10] = arabinose 1000000 nM, raw OD600 reference: median of DMSO wells 0.193, cell-free background 0.041
[11] = arabinose 10000000 nM, raw OD600 reference: median of DMSO wells 0.146, cell-free background 0.041
[12] = arabinose induction (level): High, raw OD600 reference: median of DMSO wells 0.331, cell-free background 0.041
[13] = arabinose induction (level): Low, raw OD600 reference: median of DMSO wells 0.417, cell-free background 0.041
[14] = arabinose induction (level): High, raw OD600 reference: median of DMSO wells […], cell-free background 0.041
[15] = arabinose induction (level): Low, raw OD600 reference: median of DMSO wells 0.227, cell-free background 0.041
[16] = arabinose 100 nM, raw OD600 reference: median of DMSO wells 0.413, cell-free background 0.052
[17] = arabinose 10000000 nM, raw OD600 reference: median of DMSO wells […], cell-free background 0.052

Compound	growth [1]	growth [2, 7]	growth [2, 8]	growth [2, 9]	growth [2, 10]	growth [2, 11]	growth [3, 12]	growth [3, 13]	growth [4, 14]	growth [4, 15]	growth [5]	growth [6, 16]	growth [6, 17]
CC(C)(C)NC[C@H](O)c1ccc(O)c(CO)c1 [Levalbuterol hydrochloride]	0.235 ± 0.005	0.305 ± 0.011	0.273 ± 0.0041	0.197 ± 0.0075	0.214 ± 0.023	0.141 ± 0.0037	0.242 ± 0.05	0.32 ± 0.084	0.168 ± 0.033	0.179 ± 0.088	0.608 ± 0.014	0.4232 ± 0.00093	0.318 ± 0.01
NCCCC(O)(P(=O)(O)O)P(=O)(O)O [Alendronate sodium]	0.259 ± 0.0047	0.305 ± 0.013	0.265 ± 0.007	0.24 ± 0.033	0.178 ± 0.0032	0.162 ± 0.0058	0.343 ± 0.043	0.414 ± 0.04	0.214 ± 0.022	0.227 ± 0.019	0.514 ± 0.051	0.422 ± 0.012	0.204 ± 0.023
NC(N)=Nc1nc(CSCC/C(N)=N/S(N)(=O)=O)cs1 [Famotidine]	0.248 ± 0.0073	0.298 ± 0.013	0.273 ± 0.014	0.203 ± 0.03	0.187 ± 0.0063	0.151 ± 0.011	0.348 ± 0.074	0.436 ± 0.038	0.206 ± 0.043	0.203 ± 0.025	0.465 ± 0.058	0.413 ± 0.0053	0.328 ± 0.014
CCCCC(C)(O)C/C=C/[C@H]1[C@H](O)CC(=O)[C@@H]1CCCCCCC(=O)OC (mixture of isomers) [Misoprostol]	0.323 ± 0.014	0.3803 ± 0.0025	0.278 ± 0.0043	0.474 ± 0.013	0.193 ± 0.009	0.22 ± 0.013	0.35 ± 0.071	0.44 ± 0.022	0.332 ± 0.034	0.311 ± 0.044	0.518 ± 0.094	0.432 ± 0.0064	0.378 ± 0.013
CCCNC(C)(C)COC(=O)c1ccccc1 [Meprylcaine hydrochloride]	0.234 ± 0.0059	0.298 ± 0.0024	0.2777 ± 0.0023	0.211 ± 0.0098	0.215 ± 0.025	0.133 ± 0.0041	0.281 ± 0.061	0.338 ± 0.025	0.182 ± 0.022	0.221 ± 0.0093	0.6187 ± 0.0042	0.419 ± 0.0049	0.339 ± 0.0092
Cc1c(NC(=O)c2cccnc2)c(=O)n(-c2ccccc2)n1C [Nifenazone]	0.251 ± 0.0067	0.305 ± 0.0092	0.27 ± 0.0045	0.212 ± 0.024	0.183 ± 0.0036	0.1554 ± 0.001	0.309 ± 0.066	0.411 ± 0.1	0.192 ± 0.0073	0.262 ± 0.065	0.507 ± 0.062	0.413 ± 0.017	0.339 ± 0.011
CC1(C)S[C@@H]2[C@H](NC(=O)[C@H](N)c3ccccc3)C(=O)N2[C@H]1C(=O)O [Ampicillin trihydrate]	0.235 ± 0.0072	0.279 ± 0.011	0.253 ± 0.013	0.189 ± 0.024	0.1927 ± 0.0013	0.145 ± 0.0022	0.388 ± 0.056	0.394 ± 0.066	0.205 ± 0.013	0.256 ± 0.051	0.479 ± 0.038	0.4271 ± 0.0036	0.338 ± 0.0045
CCC(=O)OCC(=O)[C@@]1(OC(=O)CC)[C@H](C)C[C@H]2[C@H]3[C@H]([C@@H](O)C[C@@]21C)[C@@]1(C)C=CC(=O)C=C1C[C@H]3Cl [Alclometasone dipropionate]	0.21 ± 0.0058	0.318 ± 0.028	0.277 ± 0.017	0.226 ± 0.07	0.127 ± 0.022	0.217 ± 0.065	0.209 ± 0.013	0.459 ± 0.032	0.198 ± 0.0033	0.215 ± 0.0041	0.492 ± 0.04	0.401 ± 0.0078	0.241 ± 0.04
CN(C)/N=N/c1[nH]cnc1C(N)=O [Dacarbazine]	0.211 ± 0.0036	0.259 ± 0.0098	0.219 ± 0.012	0.197 ± 0.036	0.136 ± 0.0025	0.151 ± 0.0043	0.278 ± 0.036	0.362 ± 0.12	0.181 ± 0.012	0.213 ± 0.033	0.51 ± 0.11	0.405 ± 0.013	0.296 ± 0.024
CC(=O)N(CC(C)C(=O)O)c1c(I)cc(I)c(N)c1I (stereo not drawn) [Iocetamic acid]	0.213 ± 0.007	0.274 ± 0.0081	0.289 ± 0.0072	0.2 ± 0.01	0.265 ± 0.003	0.144 ± 0.0039	0.36 ± 0.022	0.268 ± 0.021	0.202 ± 0.018	0.202 ± 0.019	0.509 ± 0.026	0.183 ± 0.11	0.397 ± 0.011
Cc1c(-c2ccccc2)oc2c(C(=O)OCCN3CCCCC3)cccc2c1=O [Flavoxate hydrochloride]	0.139 ± 0.0069	0.171 ± 0.0084	0.248 ± 0.0097	0.145 ± 0.0026	0.105 ± 0.0025	0.139 ± 0.0023	0.217 ± 0.06	0.381 ± 0.04	0.168 ± 0.011	0.234 ± 0.12	0.414 ± 0.023	0.398 ± 0.015	0.262 ± 0.019
CCCc1cc(C(N)=S)ccn1 [Prothionamide]	0.245 ± 0.011	0.295 ± 0.0059	0.269 ± 0.013	0.184 ± 0.028	0.174 ± 0.014	0.136 ± 0.0019	0.231 ± 0.011	0.388 ± 0.046	0.208 ± 0.013	0.221 ± 0.036	0.57 ± 0.0073	0.414 ± 0.013	0.36 ± 0.021
CN(c1nccc(=O)[nH]1)C1CCN(c2nc3ccccc3n2Cc2ccc(F)cc2)CC1 [Mizolastine]	0.18 ± 0.016	0.221 ± 0.011	0.172 ± 0.0085	0.215 ± 0.01	0.0813 ± 0.0018	0.1409 ± 0.0014	0.177 ± 0.0092	0.293 ± 0.036	0.2 ± 0.039	0.174 ± 0.012	0.426 ± 0.018	0.406 ± 0.0081	0.162 ± 0.026
CC(C)C(=O)c1c(C(C)C)nn2ccccc12 [Ibudilast]	0.163 ± 0.0085	0.221 ± 0.0062	0.245 ± 0.0022	0.148 ± 0.0046	0.134 ± 0.0043	0.127 ± 0.0043	0.183 ± 0.011	0.372 ± 0.032	0.194 ± 0.012	0.208 ± 0.038	0.49 ± 0.013	0.401 ± 0.0083	0.229 ± 0.0069
CCCc1cc(=O)[nH]c(=S)[nH]1 [Propylthiouracil]	0.241 ± 0.0062	0.289 ± 0.025	0.263 ± 0.0094	0.219 ± 0.034	0.195 ± 0.0092	0.152 ± 0.0063	0.431 ± 0.04	0.45 ± 0.047	0.199 ± 0.0093	0.194 ± 0.019	0.55 ± 0.1	0.41 ± 0.015	0.345 ± 0.043
CCOC(=O)C1=C(C)NC(C)=C(C(=O)OC)C1c1cccc([N+](=O)[O-])c1 (stereo not drawn) [Nitrendipine]	0.173 ± 0.013	0.224 ± 0.01	0.0536 ± 0.0045	0.165 ± 0.0036	0.0556 ± 0.00083	0.15 ± 0.0073	0.246 ± 0.036	0.4531 ± 0.0035	0.217 ± 0.016	0.215 ± 0.0092	0.557 ± 0.015	0.412 ± 0.017	0.221 ± 0.13

Source: the supplement of paper PMC9262897, “Low-cost anti-mycobacterial drug discovery using engineered E. coli” (Nature Communications, 2022)
